Assay outcomes as filed in PubChem.
ALDH1A1 inh: ALDH1A1 (human) enzyme inhibition | P00352 | Purified ALDH1A1, NADH fluorescence, propionaldehyde substrate | Potency, µM (series often up to 75.3 µM), for inactives: top-dose activity, negative = inhibition, hits mostly inhibitors | 220,000 compounds, 7.3% hits;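 note: potency is the fitted concentration of half-maximal effect; plate controls were no enzyme wells and a reference inhibitor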
PNC inhibitor: inhibitors of perinucleolar compartment assembly; activity change (PNC), negative = inhibition, % at 10 µM; 140,000 compounds, 3.1% hits; PC3M PTB-GFP, PNC prevalence imaging, 16 h; hits give low values; AID 2417;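 active = readout at or below -70, meaning at least 70% loss of cells showing the perinucleolar compartment, a nuclear body marking cancer cells; inconclusive = readout between -30 and a set limit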;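 note: plate controls were DMSO wells for no effect and camptothecin positive control wells for full effect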
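Compounds are pinned in duplicate onto adhered PC3M cells stably expressing GFP-tagged PTB and incubated 16 h at 37 C. Cells are then fixed, nuclei stained with Hoechst, and PNC-positive cells counted.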
12-hLO inh: inhibitors of human 12-lipoxygenase (ALOX12). P18054. purified 12-hLO, xylenol orange hydroperoxide absorbance. Potency, µM (highest dose often 57.1 µM), for the others: at the highest dose activity change, negative = inhibition, hits mostly inhibitors. 150,000 compounds, 0.12% hits. AID 1452; active = well fitted inhibition curve with a large enough effect; inconclusive = small, poorly fitted or top-dose-only effect; note: potency is the fitted concentration of half-maximal effect; nearly all actives have a fitted effect of over 55% in size
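Hydroperoxide formation by human 12-lipoxygenase from 40 uM arachidonic acid was followed colorimetrically via ferric-xylenol orange complex, using the 573/405 nm absorbance ratio. Enzyme concentration was 150 nM, with 30 min reaction at room temperature.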
LMNA splice mod: LMNA splicing modulation; 200,000 compounds, 0.01% hits; HeLa LMNA splicing GFP/RFP minigene ratio, 48 h; Potency, µM (top dose mostly 46.1 µM), without a hit: top-dose ratio change, negative = inhibition, usual class: inhibitors; active = well fitted inhibition curve with a large enough effect in the signal ratio, with a control signal flat, not every such curve was filed as active; inconclusive = small, poorly fitted or top-dose-only effect, or effect the other way, or a change in a side signal; the % refers to the signal ratio; note: potency is the fitted concentration of half-maximal effect
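S3 HeLa cells stably expressing lamin A-EGFP splicing minigene plus DsRed2, 600 cells/well, 48 h compound exposure at 37C. Laser-scanning cytometry; analysed as GFP (500-530 nm)/RFP (575-640 nm) total intensity ratio; 0.5% DMSO vehicle.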
HPGD inh: blocks human HPGD enzyme activity. P15428. purified HPGD, NADH fluorescence kinetic, PGE2 substrate. Potency, µM, for the others: at the highest dose activity change, negative = inhibition, actives largely listed as inhibitors. 150,000 compounds, 4.3% hits; note: potency is the fitted concentration of half-maximal effect
Target sequence (P15428 whole entry, looked up): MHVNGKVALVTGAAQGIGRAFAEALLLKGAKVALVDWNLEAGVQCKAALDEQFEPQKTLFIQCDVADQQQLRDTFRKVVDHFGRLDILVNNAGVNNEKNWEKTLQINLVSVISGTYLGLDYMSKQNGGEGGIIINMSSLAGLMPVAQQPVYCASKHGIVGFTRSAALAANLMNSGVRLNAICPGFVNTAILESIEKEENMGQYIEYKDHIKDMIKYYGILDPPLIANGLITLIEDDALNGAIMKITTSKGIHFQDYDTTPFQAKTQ
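20 nM HPGD preincubated 15 min at room temperature with compound in 50 mM Tris-HCl pH 8, 0.01% Tween 20. Started with 1 mM NAD+ and 30 uM prostaglandin E2; NADH fluorescence (360/450 nm) read 5 times over 30-s intervals, last minus first.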
* = called active by the depositor; [ ] = remark or other dose. This is a sample that favours compounds with a hit; in the whole collection about 10% have one here. Unless noted, calls come from the whole dose curve; as a rule, active = well fitted inhibition curve with a large enough effect (not every such curve was filed as active); inconclusive = small, poorly fitted or top-dose-only effect, or another doubt; inactive = no such curve, though single readings can be large or run the other way. Unless noted, % is set by controls: 0 for no effect and ±100 for the full control effect.

For CN(C1CCCCC1)S(=O)(=O)c1ccc(NC(=O)Cn2nc(-c3ccc(F)cc3)ccc2=O)cc1 the results were ALDH1A1 inh 13%, PNC inhibitor inconclusive, 12-hLO inh 0%, LMNA splice mod 3% and HPGD inh -15%.
Screening S=c1[nH]nc(CSc2nc3ccccc3s2)n1Cc1ccccc1 returned ALDH1A1 inh inconclusive, PNC inhibitor inconclusive, 12-hLO inh -27%, LMNA splice mod -12% and HPGD inh 13µM*.
For CC(=O)Nc1ccc(C)cc1 the results were ALDH1A1 inh -1%, 12-hLO inh -5% and HPGD inh -6%.
Screening CCOC(=O)c1c(NC(=O)c2ccncc2)sc(C)c1C returned ALDH1A1 inh 13µM* and LMNA splice mod -4%[46 µM].
CCN(CC)C(=O)Cn1c(=O)cc(C)c2c(C)nn(-c3ccc(C)cc3)c21 was read as LMNA splice mod 7%[46 µM].
CCCCC(=O)Nc1ccc(NC(=S)NC(=O)c2cccs2)cc1OC was read as ALDH1A1 inh 20µM*, PNC inhibitor inconclusive, 12-hLO inh 2%, LMNA splice mod -11% and HPGD inh -11%.
`CC(C)Cn1c(SC(C)C(=O)Nc2ccc3c(c2)OCCO3)nc2ccccc2c1=O` (configuration not stated) gave ALDH1A1 inh 16µM*, PNC inhibitor -1, 12-hLO inh -9%, LMNA splice mod inconclusive and HPGD inh -14%.
For N#Cc1ccccc1Oc1ccccc1C=O the results were ALDH1A1 inh -10%.
For NS(=O)(=O)c1ccc(O)c(NC(=O)c2ccc([N+](=O)[O-])o2)c1 the results were ALDH1A1 inh 2.5µM*.
For CCOC(=O)C1=C(C)NC2=C(C(=O)CCC2)C1c1ccc(N(C)C)cc1 (configuration not stated) the results were ALDH1A1 inh 28µM*, PNC inhibitor 30, 12-hLO inh -4%, LMNA splice mod -5% and HPGD inh -1%.
Screening N#CC(C#N)=C1C=C2C=C(N3CCCCC3)CCC2CC1 (configuration not stated) returned ALDH1A1 inh -10%, PNC inhibitor -118*, 12-hLO inh 0%, LMNA splice mod inconclusive and HPGD inh -13%.
For O=c1cc(-c2ccccc2)nc2nc(CCc3ccccc3)[nH]n12 the results were ALDH1A1 inh -3%, PNC inhibitor -107*, 12-hLO inh -2%, LMNA splice mod -5% and HPGD inh -9%.
For Cc1cc(C)c(NC(=O)C(=O)NCC(c2cccnc2)N2CCN(c3ccccc3F)CC2)c(C)c1 (configuration not stated) the results were LMNA splice mod -21%[46 µM].
For CCC1CCCCN1C(=O)c1sc2nc(C)nc(N(CC)CC)c2c1C (configuration not stated) the results were ALDH1A1 inh 1% and LMNA splice mod inconclusive.
Screening COc1cc(C2NC(=S)NC(c3ccccc3)=C2C(C)=O)cc(Cl)c1OCC(=O)O (configuration not stated) returned ALDH1A1 inh inconclusive, PNC inhibitor 92, 12-hLO inh -5%, LMNA splice mod 0% and HPGD inh -20%.
Screening N#CCCn1c(=O)c(-c2cccs2)nc2cnc(Oc3ccccc3)nc21 returned ALDH1A1 inh inconclusive, 12-hLO inh -4% and HPGD inh inconclusive.
`Cc1cccc(NCC(=O)NNC(=S)Nc2ccccc2)c1` gave ALDH1A1 inh 14µM* and LMNA splice mod inconclusive.
For CNC(=O)c1c(NC(=O)c2nc3ccccc3s2)sc2c1CCC2 the results were ALDH1A1 inh inconclusive, PNC inhibitor inconclusive, 12-hLO inh -11%, LMNA splice mod inconclusive and HPGD inh 28µM*.
For COc1ccc(CNC(=O)CN2C(=O)COc3ccccc32)c(OC)c1 the results were LMNA splice mod 7%[46 µM].
